# p97 ATPase inh = inhibitors of human p97 ATPase, primary screen, biochemical; recombinant p97 ATPase, Kinase-Glo ATP luminescence, 3 h; inhibition, % at 8 µM; hit rate 0.42% among 220,000; AID 1481, 2009; in the data active = inhibition above about 15%;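 also: 0% = DMSO vehicle and 100% = wells lacking enzyme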
# PREPL inhibitor = PREPL enzyme inhibitors, primary screen, biochemical, fluorescence polarization; Prolyl endopeptidase-like (Homo sapiens), Q4J6C6; recombinant PREPL, fluorescence polarization activity-based probe; inhibition, % at 5.96 µM; hit rate 0.68% among 320,000; in the data active = inhibition above about 43%;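 also: 0% = enzyme with DMSO and 100% = wells lacking enzyme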
# Rin1-Abl PPI inh = inhibitors of Rin1-Abl protein binding, primary screen, biochemical, TR-FRET; inhibition, % at 7.35 µM; hit rate 0.4% among 360,000; AID 588664, 2011; in the data active = inhibition above about 5%, passing the limit was not always enough
# LYPLA2 counter = LYPLA2 inhibitors, primary screen, counter-screen for PME1 inhibitor project, biochemical, fluorescence polarization, FP-Rh probe ABPP; Acyl-protein thioesterase 2 (Homo sapiens), O95372; recombinant LYPLA2; inhibition, % at 5.9 µM; hit rate 0.38% among 320,000; AID 2177, 2009;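 active = inhibition above the screen-wide mean plus 3 SD, limit set per campaign, cut at about 26% in these data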;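 also: 0% = LYPLA2 with DMSO and 100% = wells lacking LYPLA2 enzyme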
# Hck-Nef inh = inhibitors of Nef-activated human Hck kinase, primary screen, biochemical, Z-Lyte FRET, 384-well, Hck-YEEI | AID 463187, 2010 | inhibition, % at 20 µM | Recombinant Hck-YEEI plus Nef, Z-Lyte FRET kinase assay | hit rate 0.68% among 220,000 | Tyrosine-protein kinase HCK (Homo sapiens), P08631;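 active = Hck-Nef kinase inhibition above about 50%, limit read from the data; inactive = inhibition below that limit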;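 also: 0% = DMSO with Hck plus Nef and 100% = Hck alone without Nef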
# Target sequence (P08631 whole entry, looked up): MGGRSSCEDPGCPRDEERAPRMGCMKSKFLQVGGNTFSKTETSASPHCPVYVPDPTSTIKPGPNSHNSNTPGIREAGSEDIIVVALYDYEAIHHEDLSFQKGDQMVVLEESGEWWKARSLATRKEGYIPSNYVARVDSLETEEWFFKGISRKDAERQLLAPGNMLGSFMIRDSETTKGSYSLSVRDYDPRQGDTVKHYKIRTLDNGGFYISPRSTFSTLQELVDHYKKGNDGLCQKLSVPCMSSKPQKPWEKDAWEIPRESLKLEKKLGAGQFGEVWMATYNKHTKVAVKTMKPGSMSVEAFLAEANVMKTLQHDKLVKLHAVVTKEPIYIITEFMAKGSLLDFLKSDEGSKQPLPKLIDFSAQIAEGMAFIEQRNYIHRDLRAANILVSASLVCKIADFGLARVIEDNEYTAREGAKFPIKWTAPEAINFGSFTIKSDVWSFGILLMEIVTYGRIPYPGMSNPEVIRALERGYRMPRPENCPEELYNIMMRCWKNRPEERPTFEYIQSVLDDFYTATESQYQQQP
# LYPLA1 inh = LYPLA1 inhibitors, primary screen, counter-screen for PME1 inhibitor project, biochemical, fluorescence polarization, FP-Rh probe ABPP | AID 2174, 2009 | Acyl-protein thioesterase 1 (Homo sapiens), O75608 | recombinant LYPLA1 | hit rate 0.16% among 320,000 | inhibition, % at 5.9 µM;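 active = inhibition above the mean of all tested compounds plus 3 SD, set per campaign, cut at about 14% in these data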;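 also: inhibitors block serine hydrolase probe labeling of LYPLA1 so polarization falls; 0% = enzyme with DMSO and 100% = wells lacking LYPLA1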
# p97 inh conf = p97 ATPase inhibitors, retest, confirmation, biochemical | recombinant p97 ATPase, Kinase-Glo ATP luminescence | hit rate 44% among 760 | inhibition, % at 8 µM | AID 1517, 2009 | shares compounds with p97 ATPase inh;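 active = percent inhibition of p97 ATPase above a set limit, the primary screen's mean plus 3 SD, cut at about 15% in these data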;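 also: 0% = DMSO wells and 100% = wells lacking p97 protein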
# Starred values were filed as active, the others as inactive; x = no result given. In the library only some 1.7% were active in any assay of this set; here they are far more common.
SMILES,p97 ATPase inh,PREPL inhibitor,Rin1-Abl PPI inh,LYPLA2 counter,Hck-Nef inh,LYPLA1 inh,p97 inh conf
CC(C)Cc1nnc(NC(=O)c2ccc(S(=O)(=O)N3CCCC3)cc2)s1,x,x,-1,x,x,x,x
CCc1ccc(NC(=O)C/C(C)=N/NC(=O)COc2ccccc2C)cc1,x,-8,0,-2,x,4,x
Cc1ccc(S(=O)(=O)CCC(=O)OCC(=O)c2c(C)[nH]c3ccccc23)cc1,20*,16,-1,9,1,5,14
CCC[C@@H](CN1CCC[C@H]1CN1C(N)=NC[C@@H]1Cc1ccccc1)N1C[C@@H](Cc2ccccc2)N(CCc2ccc(Cl)c(Cl)c2)C1=N,x,32,0,x,x,x,x
Cc1ccc(N2C(=O)Nc3ccccc3S2(=O)=O)cc1Cl,x,-6,0,13,x,0,x
N#C/C(=C/c1ccc(Br)o1)C(N)=S,35*,4,x,0,18,-2,30*
Cc1ccc(/C=C(\C#N)C(=O)NCC2CCCO2)o1 (stereo not given),4,-1,-2,-4,2,2,x
COc1ccc(N(C)C(=O)Nc2ccc3c(c2)nnn3C)cc1,12,3,2,0,1,0,x
C=CCN(CC=C)Cc1cc(=O)oc2cc(C)c(Cl)cc12,x,x,0,x,x,x,x
Cc1c(C(c2cccc([N+](=O)[O-])c2O)c2c(C)n(C)n(-c3ccccc3)c2=O)c(=O)n(-c2ccccc2)n1C,-2,2,-1,8,0,-1,x
CCC(C)N1C(=O)CCC1C(=O)N1CCN(c2ccc(F)cc2)CC1 (stereo not given),-1,13,-5,-3,3,-4,x
Cn1ccs/c1=N\S(=O)(=O)c1ccc(F)cc1,18*,6,-1,-4,-2,-1,1
Cc1oc2c(c1C(=O)c1ccccc1)C(=O)C(=O)c1ccccc1-2,31*,36,-3,14,2,10,29*
Cc1cc(/C=N/NC(N)=S)c(O)c(/C=N/NC(N)=S)c1,19*,7,-3,9,-43,4,20*
Oc1ccccc1-c1nnc(SCCN2CCOCC2)n1Cc1ccccc1,15*,9,-2,1,1,-1,5
COc1ccccc1CNc1nc(-c2cc(C)n(C)c2C)cs1,2,x,3,x,67*,x,x
CC(=O)Nc1ccc(NC(=O)C(C)OC(=O)CSc2ccc(Br)cc2C)cc1 (stereo not given),x,-5,-2,-8,x,-7,x
Cc1[nH]c(=O)c(C#N)c(C)c1CCC(=O)Nc1cc(S(C)(=O)=O)ccc1Cl,x,17,0,-1,x,-4,x
CCN(C(=O)COC(=O)CNC(=O)C1CCCCC1)c1ccccc1,x,x,0,x,x,x,x
CC1CCN(S(=O)(=O)c2ccc(NC(=O)CCNC(=O)c3ccc(Cl)cc3)cc2)CC1,x,x,4,x,x,x,x
Cc1[nH]c2ccccc2c1C(=O)CCl,36*,x,-3,x,24,x,37*
O=C(Cn1c(-c2ccccc2)noc1=O)Nc1ccc(N2CCCCCC2)cc1,16*,8,-1,3,2,-2,3
CCC(=O)NNc1nc2c(C)cc(C)cc2s1,15*,12,1,7,15,0,6
O=C(c1ccc2c(c1)OCCO2)N1CCN(Cc2c(F)cccc2Cl)CC1,x,7,-1,-5,x,-1,x
O=C(NCc1cccnc1)c1ccccc1NS(=O)(=O)c1ccc(Br)cc1,x,12,1,x,x,x,x
SMILES,p97 ATPase inh,PREPL inhibitor,Rin1-Abl PPI inh,LYPLA2 counter,Hck-Nef inh,LYPLA1 inh,p97 inh conf
Nc1ccc(CSc2ccccc2)cc1,x,x,-3,x,x,x,x
Cc1ccc(C(C(=O)NCc2ccco2)N(C(=O)Cn2nnc3ccccc32)c2ccccc2)o1 (stereo not given),16*,-5,1,5,0,4,8
CC(C)C[C@H](NC(=O)OC(C)(C)C)C(=O)N[C@@H](CO)[C@H](O)[C@@H]1C[C@@H]1C(=O)N1CCCC1,x,17,-1,2,x,1,x
Cc1c(C(=O)OCC(=O)Nc2ccc(S(N)(=O)=O)cc2)oc2c1ccc1ccccc12,16*,-5,-3,-12,13,-3,8
CN1c2ccsc2/C(=N/NC(=O)c2c(F)cccc2F)CS1(=O)=O,-3,0,2,5,1,1,x
O=C(O)c1cc(-c2c[nH]c3ccccc23)nc2ccc3ccccc3c12,20*,-2,-2,-5,16,5,20*
CCOc1ccc(Br)cc1S(=O)(=O)N1CCC(C(N)=O)CC1,15*,15,0,2,12,2,7
Cc1cc(SCC(=O)Nc2ccc(O)cc2)n2nc(C)c(-c3ccccc3)c2n1,24*,2,2,-16,8,-13,8
CC(=O)c1ccc(NC(=O)c2ccc(S(=O)(=O)N3CCCC3)cc2)cc1,1,4,-1,-1,-1,-1,x
CC(=O)NCCC(=O)Nc1ccc(C(N)=O)cc1,23*,-2,-2,1,5,2,7
COC(=O)CC1Sc2ccccc2NC1=O (stereo not given),16*,-2,0,-1,2,-2,5
CCCCS(=O)(=O)N1CCN(S(=O)(=O)c2ccc(Cl)s2)CC1,x,-11,-1,-5,x,-2,x
Cn1cc([N+](=O)[O-])c(C(=O)Nc2nccs2)n1,17*,-3,1,2,21,1,7
O=C(N/N=C/c1ccncc1)c1ccc(NC(=O)c2cccc(Cl)c2)cc1,-2,-4,2,-3,-6,-3,x
O=C(Nc1ccccc1)C1CC2CCCC(C1)C2=O (stereo not given),17*,2,3,-4,0,-3,6
Cc1csc2c(=O)sc(NC(=O)c3cccs3)nc12,34*,3,1,-3,28,0,28*
CC(C)n1cnc2cc(NCc3ccccc3O)ccc21,3,-3,1,3,-5,1,x
CCOC(=O)C(=O)N(C)c1c(CC)nc2c(OCc3cc(Cl)cc(Cl)c3)cccn12,x,x,-1,x,x,x,x
COc1ccc(/C=N/Nc2nnc(-c3ccccc3)c(=O)[nH]2)cc1,17*,12,3,5,-1,-1,38*
CC1CN(C(C)C)C(=S)NC1=O (stereo not given),x,x,3,x,x,x,x
C[C@@]12C(=O)N(Cc3ccccc3)CC(=O)N1[C@H](/C=C/c1ccccc1)[C@@H]1C(=O)N(c3ccccc3)C(=O)[C@@H]12,x,-4,x,4,x,1,x
O=C1[C@H]2[C@@H](c3ccc(C(F)(F)F)cc3)N[C@]3(CCCN(Cc4ccc(F)cc4)C3=O)[C@H]2C(=O)N1Cc1ccccc1,x,x,0,x,x,x,x
